Source: PubChem BioAssay
Shown are actives, neighbours in structure and some others; about 3.2% of the full set was active somewhere.
USP2a inhib: blocks human ubiquitin-specific protease USP2a; 60,000 tested, 0.1% active; Potency, µM (titrated, usually from 38.3 µM), actives largely listed as inhibitors; USP2a enzymatic assay, qHTS inhibition; also: nearly all actives have a fitted effect of over 60% in size
Target sequence (O75604 whole entry, looked up): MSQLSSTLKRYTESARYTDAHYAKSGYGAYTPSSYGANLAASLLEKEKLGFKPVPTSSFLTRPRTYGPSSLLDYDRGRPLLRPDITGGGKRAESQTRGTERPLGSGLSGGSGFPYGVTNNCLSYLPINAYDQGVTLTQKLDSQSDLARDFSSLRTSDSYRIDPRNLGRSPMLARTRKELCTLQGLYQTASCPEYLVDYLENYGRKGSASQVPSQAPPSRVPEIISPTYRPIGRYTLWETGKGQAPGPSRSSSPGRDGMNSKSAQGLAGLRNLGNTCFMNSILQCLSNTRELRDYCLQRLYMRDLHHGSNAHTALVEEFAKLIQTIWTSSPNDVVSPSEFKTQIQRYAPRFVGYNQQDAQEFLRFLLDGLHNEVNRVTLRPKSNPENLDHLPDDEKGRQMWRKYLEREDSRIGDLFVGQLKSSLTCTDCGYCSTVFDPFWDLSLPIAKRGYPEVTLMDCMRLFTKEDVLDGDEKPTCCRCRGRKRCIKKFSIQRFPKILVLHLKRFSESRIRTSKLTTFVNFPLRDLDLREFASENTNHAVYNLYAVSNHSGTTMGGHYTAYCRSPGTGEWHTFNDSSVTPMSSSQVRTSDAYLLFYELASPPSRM
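USP2 core (20 nM final) was preincubated with compound for 30 min at RT in 20 mM Tris-HCl pH 8.0, 2 mM CaCl2, 2 mM beta-mercaptoethanol; Ub-PLA2 (20 nM) plus NBD C6-HPC (20 uM) then added, fluorescence read after 2.5 h.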
Hsp90 Hop PPI: changes Hsp90-Hop TPR2A binding signal, up or down; AlphaScreen TPR2A-His6 binding biotin-Hsp90 C-terminal peptide; Potency, µM (top dose mostly 57 µM); 71,000 tested, 0.44% active; active = well fitted curve in either direction with a large enough effect; inconclusive = small, poorly fitted or top-dose-only effect, or another doubt
15-hLO inh: inhibitors of human 15-lipoxygenase (ALOX15) | P16050 | purified 15hLO-1, xylenol orange hydroperoxide absorbance | Potency, µM (highest dose often 57.1 µM), most hits filed as inhibitors | 74,000 tested, 1.4% active | AID 887; also: nearly all actives have a fitted effect of over 55% in size
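Hydroperoxide formed from arachidonic acid (50 uM) by purified human 15hLO-1 (40 nM) oxidizes ferrous iron, and the ferric-xylenol orange complex is read at 573 versus 405 nm. Compounds were preincubated 15 min; reaction ran 6 min at room temperature.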
Tau filament bind: binds recombinant human tau filaments | recombinant tau filaments, thioflavin S fluorescence, 15 h; filaments grown with octadecylsulfate alongside compound | Potency, µM (doses to about 57.1 µM) | P10636 | 71,000 tested, 2% active;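 also: actives lower thioflavin S fluorescence by blocking filaments or displacing dye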
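Thioflavine S fluorescence (ex 450, em 510 nm) reports filaments formed from 1 uM human tau plus 30 uM ODS over 15 h at 37 C (10 mM HEPES pH 7.4, 100 mM NaCl, 5 mM DTT); compounds displacing dye or blocking filaments lower signal.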
Hits are given with their value; i = inactive; ? = inconclusive; nt = not tested or not shown; [ ] = dose if it differs, or a comment. Unless noted, calls follow the shape of the dose curve; as a rule, active = well fitted curve in the direction sought with a large enough effect; inconclusive = small, poorly fitted or top-dose-only effect, or another doubt; inactive = no such curve, though single readings can be large; an effect the other way counts as inactive or inconclusive.

SMILES	USP2a inhib	Hsp90 Hop PPI	15-hLO inh	Tau filament bind
C/C(=N\O)c1ccc(N2C(=O)C3CC=C(Cl)CC3C2=O)cc1 (configuration not stated)	i[7.66 µM]	i[11 µM]	i[11.4 µM]	3.2µM
O=C=Nc1ccc(Cc2ccc(N=C=O)cc2)cc1	nt	i	i	i
COc1ccccc1NC(=O)N1CCCC1C(=O)Nc1ccc(NC(C)=O)cc1 (configuration not stated)	i	i	i	i
CCCC[C@H]1C[C@@H]1[C@@H]1N(P(=O)(c2ccccc2)c2ccccc2)C[C@@](O)(c2ccccc2)CC12CC2	nt	i	nt	i
NC[C@@H]1O[C@@H](O[C@H]2[C@@H](O)[C@H](O[C@@H]3[C@H](O)[C@H](N)C[C@H](N)[C@H]3O[C@@H]3O[C@@H](CO)[C@H](O)[C@H](O)[C@@H]3N)O[C@H]2CO)[C@H](N)[C@H](O)[C@@H]1O	i	i	i	i
CC(=O)N1CCN(c2ccc(NCc3ccc(C)cc3)cc2)CC1	i	i	13µM	?
N[C@H](CCC(=O)NCS(=O)(=O)O)C(=O)O	i	i	i	i
CC1CCN(c2nc3c(c(=O)[nH]c(=O)n3C)n2Cc2ccccc2Cl)CC1	nt	i	i	i
COc1ccc(S(=O)(=O)Nc2ccc3c(c2)OCO3)cc1C(=O)O	nt	nt	i	nt
COc1ccc(NC(=O)Nc2ccc3c(c2)N(C)C(=O)CS3)cc1OC	nt	i	i	20µM
Nc1ncnc2oc(-c3ccco3)c(-c3ccco3)c12	nt	i	2.5µM	i
Cc1ccc2c(c1)-c1c(ssc1=S)C(C)(C)N2C(=O)CSc1nncn1C	i	i	16µM	7.9µM
Cc1ccccc1Cn1c(CN2CCN(c3ccc(F)cc3)CC2)nc2c1c(=O)n(C)c(=O)n2C	nt	i	20µM	i
CC(=O)c1ccc(N2CCCCCC2)c(F)c1	i[7.66 µM]	i[11 µM]	i[11.4 µM]	i[11.4 µM]
Cc1cccc(-n2c(SCc3cc(=O)n4ccsc4n3)nc3ccccc32)c1	i	i	13µM	i
C[C@@H]1C[C@H](OC(=O)[C@@H](O)c2ccccc2)CC(C)(C)N1C	i	i	i	i
O=C(c1[nH]o[n+](=O)c1C(=O)c1csc2ccccc12)c1csc2ccccc12	nt	i[11 µM]	i[11.4 µM]	i[11.4 µM]
CCCCCCN(C(=O)CCCCCN1C(=O)NC(c2ccc(-c3ccccc3)cc2)C(C(=O)OCc2ccccc2)=C1C)C(C(=O)NCCCC)c1ccc(OCC(=O)O)c(C(=O)O)c1 (configuration not stated)	nt	i	?	i
N[C@H](Cc1ccc(F)cc1)C(=O)O	i	i	i	i
CC1(C)CCCC2(C)C3C(O)CC2(C)C(O)C31 (configuration not stated)	i	nt	i	nt
O=C(/C=C/c1ccccc1)c1ccc(O)cc1O	i	nt	20µM	nt
Cc1cnc(CNc2cc(-c3ccccc3Cl)ncn2)cn1	i	i	i	i
Nc1nnc(-c2ccco2)s1	i	i	i	i
CC(CN(C)C)NC(=O)c1ccc(-n2c(=O)c(=O)[nH]c3ccccc32)cc1 (configuration not stated)	nt	nt	i	nt
Nc1cc(C(=O)O)ccc1Nc1ccccc1	i[7.66 µM]	i[11 µM]	i[11.4 µM]	i[11.4 µM]
SMILES	USP2a inhib	Hsp90 Hop PPI	15-hLO inh	Tau filament bind
COc1ccc(-c2coc3cc(O)cc(O)c3c2=O)cc1	i	i	i	?
C=CC[C@@H]1C=C[C@H](Oc2ccc(C)cc2)[C@H](COC(=O)NCc2cccc3ccccc23)O1	nt	nt	i[11.4 µM]	nt
COc1c2c(nc3ccccc13)O[C@@H]([C@@](C)(O)CO)C2	i	i	i	i
CCOc1ccc(-c2cc(NC(=O)Cn3ncc4c3-c3ccccc3OC4)on2)cc1OCC	nt	i	i	i
CCn1c2c(c3cc(Cl)ccc31)CCCC2=O	nt	i	i	i
O=C(CSc1nnc(COc2ccc(Cl)cc2)o1)N1CCN(c2ccccc2)CC1	nt	i	i	i
Cc1ccc(-c2csc3nnc(SCC(=O)Nc4cccc(C)n4)n23)cc1	i	i	i	20µM
O=C1OC2(c3cc(Br)c(O)c(Br)c3Oc3c2cc(Br)c(O)c3Br)c2c(Cl)c(Cl)c(Cl)c(Cl)c21	nt	?	i	0.13µM
CCN1C(=S)SC(=O)C1=C1C=C(C)OC(C)=C1	i	i	i	3.2µM
CCCc1ccc(Oc2c(-c3ccc(O)c(C)c3O)n[nH]c2C)cc1	16µM	i	?	?
O=C1c2ccccc2-c2nc3ncnn3c(-c3ccccc3Cl)c21	nt	i	i	13µM
CC(=O)c1sc2nc(-c3cccs3)cc(C(F)(F)F)c2c1N	i	i	i	i
O=C(c1cc2nc(-c3ccco3)cc(C(F)(F)F)n2n1)N1CCN(c2ccc(F)cc2)CC1	nt	i	?	13µM
O=C(CN1CCCC1)N1c2ccccc2Sc2ccccc21	i	i	?	20µM
N#CC(C(=O)NCc1ccco1)c1nc2ccccc2nc1N1CCOCC1 (configuration not stated)	i	i	i	4µM
CCC(=O)n1nc(-c2ccco2)nc1SCc1ccccc1	i	i	i	i
CC(=O)N1CCN(c2ccc(Nc3nc(C)nc4c3oc3ccccc34)cc2)CC1	i	?	i	20µM
COc1ccc(S(=O)(=O)N2c3ccc(Cl)cc3[C@](O)(c3ccccc3Cl)[C@@H]2C(=O)N2CCC[C@H]2C(N)=O)cc1OC	nt	nt	16µM	nt
CC(=O)n1nc(-c2ccco2)nc1SCc1ccccc1	nt	i	4µM	25µM
Cc1cc(NC(=O)c2cnn3c(C(F)(F)F)cc(-c4ccccc4)nc23)no1	i	i	i	3.2µM
O=C(O)c1cc2c(cc1S(=O)(=O)O)[C@H]1[C@@H]([C@H]3[C@H]2[C@@]2(Cl)C(Cl)=C(Cl)[C@]3(Cl)C2(Cl)Cl)[C@]2(Cl)C(Cl)=C(Cl)[C@@]1(Cl)C2(Cl)Cl	nt	i[11 µM]	5µM	i[11.4 µM]
COc1cc(-c2cc(OC)c3c(C)oc(C)c3c(=O)c2)ccc1O	i	i	25µM	i
CCOC(=O)C1=C(C)NC(SCC(=O)OC)=C(C#N)C1c1ccc(C(=O)OC)cc1 (configuration not stated)	i	?	5.01µM	i
C/C(N)=C(/C#N)C(=O)CSc1nnc(Nc2cccc(C)c2C)s1	i	i	i	i
COC(=O)C1=C(C)Nc2ccc(C)cc2S1	nt	i[2.3 µM]	10µM	20µM
SMILES	USP2a inhib	Hsp90 Hop PPI	15-hLO inh	Tau filament bind
Nc1cc(C(=O)c2cccs2)ccc1Cl	i	i	i	16µM
CCn1c(C(=O)NCCCc2ccccc2)cc2sccc21	nt	nt	20µM	nt
O=C(CSc1nnc(-c2ccc(Cl)cc2)o1)N1CCN(c2ccccc2)CC1	i	i	i	13µM
CN(C)CCCN1c2ccc(O)cc2Sc2ccc(Cl)cc21	nt	i[11 µM]	i[11.4 µM]	3.2µM
CCCC(=O)c1cc(O)c(O)cc1O	nt	i	4µM	?
Cc1ccc(NC(=O)NC2=N/C(=C(/C#N)C(=O)N3CCCC3)c3ccccc32)cc1	i	i	i	5.01µM
O=c1cc(-c2ccc(O)c(O)c2)oc2cc(O[C@@H]3O[C@@H](CO)[C@@H](O)[C@@H](O)[C@H]3O)cc(O)c12	nt	i	nt	?
O=C(CSc1nnc(-c2cccs2)o1)c1cccs1	i	i	i	i
COc1ccc(-c2cc(C(F)(F)F)nc(N3CCCCCC3)n2)cc1	i	25µM	i	i
Cc1ccccc1-n1c(SC/C(O)=C(\C#N)c2nc3ccccc3[nH]2)nnc1-c1ccncc1	i	i	?	i
